What all share (assay): PBM binding z-score (relative to random genomic background probes); higher = stronger binding; sequences stand for … in GC…GCGATTGACAGCGTAGAATGAAGG
The subject of test [1] is FXR:RXRa (NR concentration 270 nM, RXRa partner concentration 90 nM). Summed up: (§1)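 Binding buffer was PBS pH 7.4 with 2% milk, 0.02% Triton X-100, 1 mM DTT, 0.2 mg/mL BSA and 0.4 mg/ml salmon testes DNA. In it, ligand-free nuclear receptor dimers were incubated 1 h on custom Agilent 4×180K protein-binding microarrays carrying double-stranded probes. Antibodies against each partner (one per run) detected binding, and z-scores were calculated against random background probes after regression normalization of scanned fluorescence.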

Test [2] has as its system LXRa:RXRa (NR concentration 270 nM, RXRa partner concentration 90 nM). Summed up:
as §1

Test [3] has as its system LXRa homodimer (NR concentration 270 nM). In a few lines: as §1
Test [4] deals with LXRb:RXRa (NR concentration 270 nM, RXRa partner concentration 90 nM). In a few lines:
as §1

In test [5] the test system is LXRb homodimer (NR concentration 270 nM). In a few lines: as §1
Test [6] concerns PPARa:RXRa (NR concentration 270 nM, RXRa partner concentration 90 nM). In a few lines: as §1
Test [7] has as its system PPARg:RXRa (NR concentration 180 nM, RXRa partner concentration 90 nM). In a few lines: as §1
In test [8] the test system is PPARg:RXRa 270nM:90nM, anti-RXR (NR concentration 270 nM, RXRa partner concentration 90 nM). In a few lines: as §1
Test [9] has as its system PPARg:RXRa 30nM:10nM, anti-RXR (NR concentration 30 nM, RXRa partner concentration 10 nM). In a few lines: as §1
Test [10] concerns PPARg:RXRa 90nM:30nM, anti-RXR (NR concentration 90 nM, RXRa partner concentration 30 nM). Summed up: as §1
Test [11] has as its system PPARg:RXRa DBDmut IVT, anti-RXR (DBD mutation: RXRa K156A/R161A, NR concentration 270 nM, RXRa partner concentration 90 nM). Summed up:
as §1

Test [12] relates to PPARg:RXRa IVT, anti-PPARg (NR concentration 270 nM, RXRa partner concentration 90 nM). In a few lines: as §1
Test [13] relates to PPARg DBDmut:RXRa IVT, anti-PPARg (DBD mutation: PPARg1 K132A/R137A, NR concentration 270 nM, RXRa partner concentration 90 nM). Summed up:
as §1

The test system of test [14] is PPARg DBDmut IVT, anti-PPARg (DBD mutation: PPARg1 K132A/R137A, NR concentration 270 nM). In a few lines: as §1
Test [15] concerns PPARg homodimer (NR concentration 180 nM). In a few lines: as §1
Test [16] deals with PXR:RXRa (NR concentration 270 nM, RXRa partner concentration 90 nM). Summed up:
as §1

The subject of test [17] is PXR homodimer (NR concentration 270 nM). Summed up: as §1
For test [18], the system named is RARa:RXR (NR concentration 270 nM, RXRa partner concentration 90 nM). Summed up:
as §1

For test [19], the system named is RARa homodimer (NR concentration 270 nM). Summed up:
as §1

Test [20] concerns RARb:RXRa (NR concentration 270 nM, RXRa partner concentration 90 nM). Summed up: as §1

For AATTCAGGGTCATCGTAGGCCAGAGTACGCACAG, the PBM binding z-score in test [1] was 7.63; in test [2] it was 6.71; in test [3], 4.2; in test [4], 5.55; in [5], 2.29; in test [6], 6.2. In addition, the PBM binding z-score in test [7] is 7.36; in test [8] it was 7.02; in test [9] it was 3.49; in [10], 5.72; in test [11], 3.42; in test [12], 4.57. The PBM binding z-score came to 2.45 in [13]; 3.09 in [14]; 2.85 in [15]; 5.49 in test [16]; 1.43 in test [17]; 5.54 in test [18]. The PBM binding z-score in [19] came to 1.45; in [20], 4.45.
As to CGTCCAAGGTCAAAGGGCAGTGAAGAGATGACGG, the PBM binding z-score in test [1] was 7.23; in test [2] it was 5.66; in [3], 1; in [4], 4.32; in [5], 0.742; in test [6], 6.15. Also, the PBM binding z-score in test [7] came to 7.62; in test [8], 7.16; in test [9], 5.08; in test [10], 7.03; in test [11] it was 2.96; in test [12], 4.49. Moreover, the PBM binding z-score was 0.0203 in test [13]; 0.196 in test [14]; 2.9 in [15]; 4.98 in [16]; 1.24 in [17]; 6.27 in test [18]. The PBM binding z-score was 1.01 in [19] and 5.36 in [20].
Turning to ATCTCTAGGTAACAGTTCAGTGAATCCCGAGGAT, the PBM binding z-score in test [1] is 0.279; in test [2], 0.179; in test [3] it was 0.588; in [4], 0.193; in [5] it was 0.937; in [6], 2.24. Further, the PBM binding z-score in [7] stood at 3.39; in test [8], 4.74; in [9], 3.06; in test [10], 4.55; in test [11], 3.65; in [12], 3.42. Besides, the PBM binding z-score in [13] came to 1.56; in test [14], 1; in test [15], 0.452; in [16] it was 0.487; in test [17], 0.757; in [18], 0.576. For the same sequence, the PBM binding z-score in [19] turned out to be 0.915; in test [20] it was 1.01.
For the sequence TAGCCCAGGTCATGCGGGCCAGTATAGTGTCGGC, the PBM binding z-score in test [1] was 4.35; in test [2], 3.42; in test [3], 0.136; in test [4], 1.9; in [5], -0.0451; in test [6], 3.8. Also, the PBM binding z-score in [7] was found to be 2.55; in [8], 2.55; in [9], 0.267; in test [10] it was 1.35; in test [11] it was 0.638; in test [12], 2.57. The PBM binding z-score in [13] was -0.0508; in test [14], -0.838; in test [15], 0.868; in test [16], 2.52; in [17], 0.093; in test [18], 3.04. Moreover, the PBM binding z-score in test [19] is -0.161; in test [20], 3.74.
For GCTAGCAGCCCATTTGGGTCACTCAATGACGGGC, the PBM binding z-score is -0.281 in test [1]; -0.586 in [2]; -0.832 in test [3]; -0.285 in test [4]; -0.892 in test [5]; 0.853 in [6]. Also, the PBM binding z-score in [7] was 0.291; in test [8] it was 0.0178; in [9] it was -0.724; in test [10], -0.506; in test [11] it was -0.167; in test [12], 0.995. For the same sequence, the PBM binding z-score in [13] is -0.831; in [14] it was -1.56; in test [15], -0.798; in [16], -0.106; in test [17], -0.918; in [18], 0.359. The values for the PBM binding z-score in test [19] and in test [20] were -1.15 and 0.893, respectively.
Consider TGTATTAGTTGAAGGGCAACCGACGAGTCCGTTT, for which the PBM binding z-score stood at 0.551 in [1]; 0.588 in test [2]; 0.228 in test [3]; 0.491 in test [4]; 0.587 in test [5]; 0.462 in test [6]. Moreover, the PBM binding z-score in test [7] worked out at 0.102; in test [8] it was 0.95; in test [9], 0.864; in [10], 0.871; in test [11], 0.404; in test [12] it was 0.87. Besides, the PBM binding z-score in [13] amounted to 0.403; in test [14], 1.05; in test [15], 1.27; in test [16], 0.63; in test [17] it was 0.962; in [18] it was 0.3. The PBM binding z-score in [19] stood at 0.995; in [20] it was 1.5.
As for CGTCCGAGGTCAGAGAGGTCAGTGAATGCCGAGT, the PBM binding z-score in test [1] is 6.42; in test [2] it was 5.78; in [3] it was 3.42; in test [4], 5.43; in test [5] it was 0.406; in test [6], 5.62. Also, the PBM binding z-score in [7] stood at 4.63; in test [8], 5.26; in [9] it was 2; in test [10], 4.02; in [11], 3.24; in test [12], 4.09. Further, the PBM binding z-score in test [13] is -0.171; in [14], -0.203; in [15], 4.74; in [16], 6.53; in test [17] it was 12.4; in [18], 5.71. Further, the PBM binding z-score amounted to 0.718 in test [19] and 5.23 in test [20].

For the origin of these results see the supplement of paper PMC6555819.
